Values joined by “and” are separate entries in the source; they are usually repeats but may differ in a detail not shown here. Identical values can stand only once. Inconclusive results are not listed. Where a call stands in place of a potency, no number is given. Some compounds were tested as several samples or in several runs, with calls that do not always agree. Active and inactive are the calls of the source. Unless noted, the call rests on the fitted dose curve; in most records, active means well fitted curve in the direction sought with a large enough effect in the repeat runs; inconclusive means weak or mixed curves; inactive means no such curve, though single readings can be large; an effect the other way counts as inactive or inconclusive.
Tests used:
[1] = qHTS assay for small molecule agonists of the p53 signaling pathway (AID 651631; calls by dose curve; further: nearly all actives have a fitted effect of over 15% in size; further: potency means the concentration at half of the fitted maximal effect)
Method in brief: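 Testing took place in human colorectal HCT-116 cells with stable p53RE-driven beta-lactamase. After 16 h of compound exposure at 37 °C, a FRET substrate was added and fluorescence recorded 2 h later.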

[2] = qHTS assay for small molecules that induce genotoxicity in human embryonic kidney cells expressing luciferase-tagged ATAD5 (AID 651632); further: nearly all actives have a fitted effect of over 15% in size; further: potency means the concentration at half of the fitted maximal effect
Method in brief: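 Concentration-response screen for ATAD5 upregulation in HEK293T luciferase reporter cells; 16 hr treatment at 37C, then luminescence after 30 min with Amplite at room temperature.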

[3] = qHTS assay for small molecule agonists of the p53 signaling pathway - cell viability (AID 651633; calls by dose curve; further: nearly all actives have a fitted effect of over 30% in size; further: potency means the concentration at half of the fitted maximal effect)
Method in brief: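 Viability counter-read: CellTiter-Glo luminescence (30 min, room temperature) in the same p53RE-bla plates. These plates had been exposed to compounds for 16 h at 37 C.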

[4] = qHTS assay for small molecules that induce genotoxicity in human embryonic kidney cells expressing luciferase-tagged ATAD5 - cell viability (AID 651634; calls by dose curve; further: nearly all actives have a fitted effect of over 25% in size; further: potency means the concentration at half of the fitted maximal effect)
Method in brief: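 15.5 hr compound or vehicle exposure of HEK293T cells expressing luciferase-tagged ATAD5 at 37C; live-cell protease activity is read by fluorescence after 30 min of CellTiter-Fluor.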

[5] = qHTS assay for small molecule disruptors of the mitochondrial membrane potential - cell viability (AID 720634; calls by dose curve; further: nearly all actives have a fitted effect of over 20% in size; further: potency means the concentration at half of the fitted maximal effect)
Method in brief: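 In this qHTS format, HepG2 cells plated overnight were pinned with compound, incubated 1 hr, and assayed for ATP luminescence with CellTiter-Glo after m-MPI dye addition.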

[6] = qHTS assay for small molecule disruptors of the mitochondrial membrane potential (AID 720635); further: potency means the concentration at half of the fitted maximal effect
Method in brief: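 Mitochondrial membrane potential tracked with Mito-MPS dye, red aggregates (ex 540/em 590 nm) against green monomers (ex 490/em 535 nm). Compound treatment 1 hr at 37C, dye 30 min in HepG2.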

[7] = qHTS assay to test for compound auto fluorescence at 535 nm (green) in HepG2 cells (AID 720675)
[8] = qHTS assay to test for compound auto fluorescence at 460 nm (blue) in HEK293 cells (AID 720678); further: potency means the concentration at half of the fitted maximal effect
Method in brief: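 Blue read-out at excitation 405 nm and emission 460 nm follows overnight compound exposure of HEK293 cells at 37C in 5% CO2. Activity is given as auto fluorescence equivalency to triamterene.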

[9] = qHTS assay to test for compound auto fluorescence at 590 nm (red) in HEK293 cells (AID 720679)
Method in brief: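 Red channel, Ex/Em 540/590nm; signal expressed as equivalency to Rose Bengal sodium. HEK293, 2,000 cells/well, 10% dialyzed FBS; 23 nL compound pinned after 4-5 hr attachment; overnight 37C/5% CO2 before reading.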

[10] = qHTS assay to test for compound auto fluorescence at 535 nm (green) in HEK293 cells (AID 720680)
[11] = qHTS assay to test for compound auto fluorescence at 460 nm (blue) in HEK293 cell free culture (AID 720681)
Method in brief: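 Blue fluorescence (Ex 405/Em 460 nm, triamterene-equivalent) was read immediately after pin transfer of compound or DMSO into medium (DMEM, 10% FBS) without cells.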

[12] = qHTS assay to test for compound auto fluorescence at 535 nm (green) in HEK293 cell free culture (AID 720682)
Method in brief: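 DMEM + 10% FBS, cell-free; cpd or DMSO pinned in; Ex485/Em535 read; output as fluorescein-equivalent signal.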

[13] = qHTS assay to test for compound auto fluorescence at 590 nm (red) in HEK293 cell free culture (AID 720683)
Method in brief: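 Red-channel autofluorescence of compounds in culture medium (DMEM, 10% FBS), no cells, measured at 540/590 nm. Rose Bengal sodium is the reference fluorophore for equivalence.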

[14] = qHTS assay to test for compound auto fluorescence at 590 nm (red) in HepG2 cell free culture (AID 720684)
Method in brief: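 Cell-free; medium MEM + 10% FBS; compound or DMSO added by pintool; read Ex 540/Em 590 nm; Rose Bengal sodium as red reference fluorophore.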

[15] = qHTS assay to test for compound auto fluorescence at 460 nm (blue) in HepG2 cell free culture (AID 720685); further: potency means the concentration at half of the fitted maximal effect
Method in brief: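 Cell-free plates of MEM plus 10% FBS received 23 nL compound or DMSO vehicle; blue-channel (405/460 nm) intensity scored against triamterene as reference fluorophore.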

[16] = qHTS assay to test for compound auto fluorescence at 535 nm (green) in HepG2 cell free culture (AID 720686)
[17] = qHTS assay to test for compound auto fluorescence at 460 nm (blue) in HepG2 cells (AID 720687)
Method in brief: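 Blue-channel autofluorescence (Ex/Em 405/460 nm, triamterene-equivalent) was measured after 1 hr compound exposure at 37 C, 5% CO2. Cells were HepG2, plated overnight at 37 C in MEM plus 10% FBS.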

[18] = qHTS assay to test for compound auto fluorescence at 590 nm (red) in HepG2 cells (AID 720674)
Method in brief: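 We screened compounds on adherent HepG2 cells, incubating them for an hour at 37 C in 5% CO2 before reading emission at 590 nm under 540 nm excitation; values reflect equivalence to Rose Bengal sodium fluorescence.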

[19] = molecular target: Glucocorticoid receptor (Homo sapiens) (UniProt P04150); assay: qHTS assay to identify small molecule agonists of the glucocorticoid receptor (GR) signaling pathway (AID 720691; active means well fitted activation curve with a large enough effect in the signal ratio in the repeat runs, not every such curve was filed as active; the % refers to the signal ratio)
Method in brief: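 Measures GR pathway activation through a GRE-beta-lactamase reporter stably integrated in HeLa cells, with 18 h compound treatment at 37 C and fluorescence detection using a FRET substrate.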

[20] = molecular target: Glucocorticoid receptor (Homo sapiens) (UniProt P04150); assay: qHTS assay to identify small molecule antagonists of the glucocorticoid receptor (GR) signaling pathway (AID 720692; active means well fitted inhibition curve with a large enough effect in the signal ratio in the repeat runs, not every such curve was filed as active; the % refers to the signal ratio; further: potency means the concentration at half of the fitted maximal effect)
Method in brief: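 Tox21 10K library screened in concentration-response for blockade of dexamethasone (5 nM final)-induced GRE-bla reporter activity in HeLa cells; 18 h treatment, fluorescence read.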
Tags describe the fitted curve by direction and shape or compound fluorescence and quenching.

Sequence of Glucocorticoid receptor (Homo sapiens) (P04150 whole entry, looked up): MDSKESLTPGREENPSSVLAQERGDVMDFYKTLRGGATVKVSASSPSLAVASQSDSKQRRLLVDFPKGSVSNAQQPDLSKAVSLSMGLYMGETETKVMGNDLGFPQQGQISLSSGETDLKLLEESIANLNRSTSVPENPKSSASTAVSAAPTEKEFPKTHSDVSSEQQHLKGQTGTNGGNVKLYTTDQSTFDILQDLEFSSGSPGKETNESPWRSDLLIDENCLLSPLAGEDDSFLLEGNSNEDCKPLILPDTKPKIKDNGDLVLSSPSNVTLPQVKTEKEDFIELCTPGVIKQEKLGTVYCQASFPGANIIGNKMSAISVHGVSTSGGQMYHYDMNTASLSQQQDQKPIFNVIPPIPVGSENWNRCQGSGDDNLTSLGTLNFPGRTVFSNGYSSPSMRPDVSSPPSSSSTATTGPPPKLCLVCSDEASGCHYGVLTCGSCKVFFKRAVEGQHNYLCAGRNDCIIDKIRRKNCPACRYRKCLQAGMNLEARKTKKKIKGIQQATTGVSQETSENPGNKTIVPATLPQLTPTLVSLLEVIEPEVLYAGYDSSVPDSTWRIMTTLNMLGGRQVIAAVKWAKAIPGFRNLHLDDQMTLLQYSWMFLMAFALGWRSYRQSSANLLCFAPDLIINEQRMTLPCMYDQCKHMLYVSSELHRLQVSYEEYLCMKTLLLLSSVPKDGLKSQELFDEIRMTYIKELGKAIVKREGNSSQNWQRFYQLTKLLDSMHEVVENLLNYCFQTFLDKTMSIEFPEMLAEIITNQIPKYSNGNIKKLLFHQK

COC(=O)N(C(=O)N1CO[C@@]2(C(=O)OC)Cc3cc(Cl)ccc3C2=N1)c1ccc(OC(F)(F)F)cc1
Potency [1]: 46.9 µM (active) | Potency [2]: inactive | Potency [3]: inactive | Potency [4]: inactive | Potency [5]: 3.32 µM (active) | Potency [6]: 13.2 µM (active) | outcome [7]: inactive | Potency [8]: inactive | outcome [9]: inactive | outcome [10]: inactive | Potency [11]: inactive | outcome [12]: inactive | outcome [13]: inactive | outcome [14]: inactive | Potency [15]: inactive | outcome [16]: inactive | Potency [17]: inactive

Nc1ccccc1C(=O)Oc1ccc2ccccc2c1
Potency [1]: inactive | Potency [2]: 5.45 µM (active) | Potency [3]: inactive | Potency [4]: inactive | Potency [6]: 61.1 µM (active) | outcome [18]: inactive | outcome [7]: inactive | Potency [8]: inactive | outcome [9]: inactive | outcome [10]: inactive | Potency [11]: inactive | outcome [12]: inactive | outcome [13]: inactive | outcome [14]: inactive | Potency [15]: inactive | outcome [16]: inactive | Potency [17]: inactive | Potency [19]: inactive | Potency [20]: inactive

CCCCCCCCCCCCCCCC[n+]1ccccc1
Potency [1]: 26.6 µM (active) and 71.7 µM (active) | Potency [2]: inactive | Potency [3]: 67.6 µM (active) [middle of 4 runs] | Potency [4]: 63.9 µM (active) and 48.6 µM (active) | Potency [5]: 63.9 µM (active) and 60.3 µM (active) | Potency [6]: 24.3 µM (active) [middle of 4 runs] | outcome [7]: inactive | Potency [8]: inactive | outcome [9]: inactive | outcome [10]: inactive | Potency [11]: inactive | outcome [12]: inactive | outcome [13]: inactive | outcome [14]: inactive | outcome [16]: inactive | Potency [17]: inactive

CCOC(=O)OC1=C(c2cc(C)ccc2C)C(=O)NC12CCC(OC)CC2 (centres undefined)
Potency [1]: 68.5 µM (active) | Potency [2]: inactive | Potency [3]: inactive | Potency [4]: inactive | Potency [5]: 10.9 µM (active) | Potency [6]: 21.7 µM (active) | outcome [18]: inactive | outcome [7]: inactive | Potency [8]: inactive | outcome [9]: inactive | outcome [10]: inactive | Potency [11]: inactive | outcome [13]: inactive | outcome [14]: inactive | outcome [16]: inactive | Potency [17]: inactive | Potency [19]: inactive

CN(C)[C@@H]1C(=O)C(C(N)=O)=C(O)[C@@]2(O)C(=O)C3=C(O)c4c(O)ccc(Cl)c4[C@@](C)(O)[C@H]3C[C@@H]12
Potency [1]: inactive | Potency [2]: inactive | Potency [3]: inactive | Potency [4]: inactive | Potency [5]: inactive | outcome [18]: inactive | outcome [7]: inactive | Potency [8]: inactive | outcome [9]: inactive | outcome [10]: inactive | Potency [11]: inactive | outcome [12]: inactive | outcome [13]: inactive | outcome [14]: inactive | Potency [15]: inactive | outcome [16]: inactive | Potency [17]: inactive | Potency [19]: inactive | Potency [20]: inactive

CNC(C)Cc1ccc2c(c1)OCO2 (centres undefined)
Potency [1]: inactive | Potency [2]: inactive | Potency [3]: inactive | Potency [4]: inactive | Potency [5]: inactive | outcome [18]: inactive | outcome [7]: inactive | Potency [8]: inactive | outcome [9]: inactive | outcome [10]: inactive | Potency [11]: inactive | outcome [12]: inactive | outcome [13]: inactive | Potency [15]: inactive | Potency [17]: inactive

c1ccc2cc3c(cc2c1)-c1cccc2cccc-3c12
Potency [1]: 1.7 µM (active) | Potency [2]: inactive | Potency [3]: inactive | Potency [4]: inactive | Potency [5]: inactive | outcome [7]: inactive | Potency [8]: 3.55 µM [fluorescent] (active) | outcome [9]: inactive | outcome [10]: inactive | outcome [12]: inactive | outcome [13]: inactive | outcome [14]: inactive | Potency [15]: 1.41 µM [fluorescent] (active) | outcome [16]: inactive

CC(C)CC(C)N (centres undefined)
Potency [1]: inactive | Potency [2]: inactive | Potency [3]: inactive | Potency [4]: inactive | Potency [5]: inactive | Potency [6]: inactive | outcome [18]: inactive | outcome [7]: inactive | Potency [8]: inactive | outcome [9]: inactive | outcome [10]: inactive | Potency [11]: inactive | outcome [12]: inactive | outcome [13]: inactive | outcome [14]: inactive | Potency [15]: inactive | outcome [16]: inactive | Potency [17]: inactive | Potency [19]: inactive | Potency [20]: inactive

C1CCC2CCCCC2C1 (centres undefined)
Potency [1]: inactive | Potency [2]: inactive | Potency [3]: inactive | Potency [4]: inactive | Potency [5]: inactive | outcome [18]: inactive | outcome [7]: inactive | Potency [8]: inactive | outcome [9]: inactive | outcome [10]: inactive | Potency [11]: inactive | outcome [12]: inactive | outcome [13]: inactive | outcome [14]: inactive | outcome [16]: inactive | Potency [17]: inactive | Potency [19]: inactive

C[C@]12CC[C@@H]3c4ccc(OC(=O)N(CCCl)CCCl)cc4CC[C@H]3[C@@H]1CC[C@@H]2O
Potency [1]: 21.1 µM (active) | Potency [2]: inactive | Potency [3]: inactive | Potency [4]: inactive | Potency [5]: inactive | Potency [6]: inactive | outcome [18]: inactive | outcome [7]: inactive | Potency [8]: inactive | outcome [9]: inactive | outcome [10]: inactive | Potency [11]: inactive | outcome [12]: inactive | outcome [13]: inactive | Potency [15]: inactive | Potency [17]: inactive | Potency [19]: inactive | Potency [20]: inactive

CC(=O)O[C@H]1CC[C@@]2(C)C(=CC[C@@H]3[C@@H]2CC[C@]2(C)C(=O)CC[C@@H]32)C1
Potency [1]: inactive | Potency [2]: inactive | Potency [3]: inactive | Potency [4]: inactive | Potency [5]: inactive | Potency [6]: inactive and 54.5 µM (active) | outcome [7]: inactive | Potency [8]: inactive | outcome [9]: inactive | outcome [10]: inactive | Potency [11]: inactive | outcome [12]: inactive | outcome [13]: inactive | outcome [14]: inactive | Potency [15]: inactive | outcome [16]: inactive | Potency [17]: inactive | Potency [19]: inactive | Potency [20]: inactive

CCCCCCCCCCCCCN1CC(C)OC(C)C1 (centres undefined)
Potency [1]: inactive | Potency [2]: inactive | Potency [3]: inactive | Potency [4]: inactive | Potency [5]: inactive | outcome [18]: inactive | outcome [7]: inactive | Potency [8]: inactive | outcome [9]: inactive | outcome [10]: inactive | Potency [11]: inactive | outcome [12]: inactive | outcome [13]: inactive | outcome [14]: inactive | Potency [15]: inactive | outcome [16]: inactive | Potency [17]: inactive | Potency [19]: inactive | Potency [20]: inactive

Cc1cc(C(C)(C)c2cc(C)c(O)c(C)c2)cc(C)c1O
Potency [1]: 29.6 µM (active) | Potency [2]: inactive | Potency [3]: 59.1 µM (active) | Potency [4]: inactive | Potency [5]: 29.6 µM (active) | Potency [6]: 18.7 µM (active) | outcome [18]: inactive | outcome [7]: inactive | Potency [8]: inactive | outcome [9]: inactive | outcome [10]: inactive | Potency [11]: inactive | outcome [12]: inactive | outcome [13]: inactive | outcome [14]: inactive | Potency [15]: inactive | outcome [16]: inactive | Potency [17]: inactive | Potency [20]: 4.74 µM (active)
